The entries come from a sample that favours hits as a whole.
PKM2 inh: PKM2 (human) enzyme inhibition. P14618. purified PKM2, ATP generation, Kinase-Glo luminescence. Potency, µM (doses to about 57.5 µM), most hits filed as inhibitors. actives 0.058% (n = 260,000). AID 1634; active = well fitted inhibition curve with a large enough effect; note: nearly all actives have a fitted effect of over 60% in size
Target sequence (P14618 whole entry, looked up): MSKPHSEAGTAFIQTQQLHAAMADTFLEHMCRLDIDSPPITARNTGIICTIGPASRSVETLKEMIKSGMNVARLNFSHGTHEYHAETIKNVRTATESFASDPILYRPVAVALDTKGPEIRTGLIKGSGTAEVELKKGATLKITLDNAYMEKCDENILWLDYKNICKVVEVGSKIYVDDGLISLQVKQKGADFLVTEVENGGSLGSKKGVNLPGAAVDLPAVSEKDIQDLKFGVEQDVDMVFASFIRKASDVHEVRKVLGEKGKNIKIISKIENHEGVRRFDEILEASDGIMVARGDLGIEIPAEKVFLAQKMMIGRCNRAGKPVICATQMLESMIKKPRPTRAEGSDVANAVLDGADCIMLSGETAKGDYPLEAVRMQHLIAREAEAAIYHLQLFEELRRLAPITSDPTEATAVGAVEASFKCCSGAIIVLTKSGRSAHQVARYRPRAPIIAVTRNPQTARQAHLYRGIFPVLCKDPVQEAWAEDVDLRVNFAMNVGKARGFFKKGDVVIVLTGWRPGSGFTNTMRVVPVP
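Enzyme run at intermediate activity with final 0.1 mM ADP, 0.5 mM PEP (50 mM imidazole pH7.2, 50 mM KCl, 7 mM MgCl2), incubated 1 h at r.t. ATP formed read by Kinase-Glo luminescence, normalized to no-enzyme (full inhibition) and uninhibited wells.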
Numbers stand for hits; – = inactive.

SMILES	PKM2 inh
Cc1cc(C)cc(NC(=O)Nc2ccc(N3CCCCC3)cc2)c1	–
CC(C)c1nc2sc(C(=O)O)c(N)c2c2c1CCCC2	–
Cc1cc(N=Cc2c(O)ccc3cc(Br)ccc23)no1	–
COc1cc(/C=N/NC(=O)c2cccs2)ccc1O	–
O=C(Nc1ccc2c(c1)OCCO2)c1ccccn1	14µM
COCCn1c(=O)[nH]c2cc(C(=O)N3CCN(c4cccc(C)c4C)CC3)ccc2c1=O	–
COc1ccc2nc(NC(=O)CCNC(=O)c3ccccc3Cl)sc2c1	–
NC(=O)c1oc2ccccc2c1NC(=O)CCc1ccccc1	–
O=C(Nc1cccc(O)c1)c1cccc(S(=O)(=O)Nc2cccc(O)c2)c1	–
CCN(CC)c1ccc(/C=C2\SC(=O)N(C(C)C)C2=O)o1	–
CCc1ccccc1N1C(=O)C(Cl)=C(N2CCOCC2)C1=O	–
COc1cc(C(=O)NCC(=O)N2CCN(S(=O)(=O)c3cc(C)ccc3C)CC2)cc(OC)c1OC	–
Cc1ccc(C(=O)O/N=C(\N)c2ccccn2)c(Cl)c1	14µM
CCOC(=O)/C(C#N)=C1\C(=O)N(Cc2ccccc2)c2ccccc21	–
O=C(Nc1ccc2oc(-c3ccccc3F)nc2c1)c1ccc2c(c1)OCCO2	–
COc1ccc2nc(NC(=O)c3ccoc3C)sc2c1	16µM
COc1ccc(S(=O)(=O)NCC2CCCN(C(=O)c3ccccc3)C2)cc1 (stereo not given)	–
COc1ccc2nc3c(cc2c1)Cc1ccccc1-3	14µM
O=C(Nc1ccc(N2CCCCC2)cc1)c1ccccn1	16µM
Cc1ccccc1S(=O)(=O)NCC1CCCO1 (stereo not given)	–
N#CCC(=O)Nc1ccc(C(=O)Nc2cccc(S(N)(=O)=O)c2)cc1	–
COc1ccc(NC(=O)/C(Cl)=C(/Cl)S(=O)Cc2ccc(Cl)cc2)cn1 (stereo not given)	–
CCC(CC)c1nnc(NC(=O)c2cccnc2SC)s1	–
O=CN/C=C/c1cc(O)ccc1O	10µM
CN(C)c1nc(N)nc(CSc2nnnn2-c2ccccc2)n1	–
SMILES	PKM2 inh
O=C(N1CCOCC1)N1CCN(S(=O)(=O)c2ccc(F)cc2)CC1	–
COc1ccc(C(=O)Nc2ncc3c(n2)CC(c2ccco2)CC3=O)cc1 (stereo not given)	–
O=C1CCN(S(=O)(=O)c2ccccc2)CCN1CCOCc1ccc(Cl)cc1	–
CN(C)c1ccc(/C=N/NC(=O)c2ccnn2C)cc1	7.9µM
CCOC(=O)N1CCC(=NNC(=O)COc2ccc(OC)cc2)CC1	–
COc1ccc(NC(=O)c2cc([N+](=O)[O-])ccc2O)cc1	16µM
CCOC(=O)c1cnc(SCC(=O)c2ccc3c(c2)OCCO3)nc1N	–
Cc1cc2c(NC(=O)Nc3ccc(C(C)(C)C)cc3)cccc2nn1	–
O=S(=O)(Nc1ccc(Cl)cc1)c1ccc2c(c1)CCO2	–
COc1ccc(S(=O)(=O)N2CCN(C(=O)c3cccs3)CC2)cc1	–
Cc1nc2ccc(S(=O)(=O)NCC(=O)N(C)Cc3ccco3)cc2s1	–
CC(=O)Nc1ccc(C(=O)OCc2ccccc2Br)cc1	–
CCCCC(=O)OCC(=O)Nc1ccc(SC(F)F)cc1	–
COc1ccc(CCNC(=S)N2CCN(S(=O)(=O)c3ccccc3F)CC2)cc1	–
N#Cc1nccnc1S(=O)(=O)c1cccs1	–
CC(=O)CC1(OC(C)=O)C(=O)N(C)c2ccccc21 (stereo not given)	–
Cc1ccc(S(=O)(=O)Nc2ccc(-c3nnc(SCC#N)n3C)cc2)cc1	–
CNc1nc(-c2ccccc2)[n+](-c2ccc(C)cc2)s1	10µM
Fc1ccccc1C1CC(c2ccco2)=Nc2ccccc2S1 (stereo not given)	–
COc1cc([N+](=O)[O-])cc2sc(NC(C)=O)nc12	–
COc1ccc(NC(=O)Nc2ccccc2C(N)=O)cc1	25µM
COc1ccc(N2CCN(C(=O)[C@H](Cc3c[nH]c4ccccc34)NC(C)=O)CC2)cc1	–
O=C(COc1ccc(Cl)cc1Cl)Nc1ccccn1	14µM
CCC(=O)Oc1ccc(C(=O)Nc2ccc3c(c2)OCO3)cc1	14µM
COc1ccc(S(=O)(=O)c2ccc(OC)cc2)cc1	–
SMILES	PKM2 inh
Cc1oc(-c2ccc(Cl)cc2)cc1C(=O)/C(C#N)=C/Nc1ccccc1	–
COc1c(O)c(O)cc2c1oc1c3ccccc3oc(=O)c21	–
COC(=O)c1ccc(C(=O)OC)c(NC(=O)CSc2cccc[n+]2[O-])c1	–
COc1ccc(S(=O)(=O)/N=C2/C=CC(=O)C(C)=C2C)cc1	–
COc1cccc2nc3cc(C)c(C)cc3nc12	14µM
COc1ccc(C(=O)O/N=C(\N)Cc2ccc(Cl)cc2)cc1OC	–
C=C1C(=O)C=C2CN(C(=O)c3ccccc3)[C@@](Cc3ccc(OC)cc3)(C(=O)OC)[C@@H]12	–
O=C(COC(=O)C1CCN(S(=O)(=O)c2ccc3c(c2)OCCO3)CC1)Nc1cc(C(F)(F)F)ccc1Cl	–
Cc1nc(N=Nc2ccc(O)cc2)n[nH]1	13µM
CN(C)c1ccc(N=Nc2nc3ccccc3n2C)cc1	16µM
Cc1cnc(NC(=O)C2(c3ccccc3)CC2)s1	–
O=C(COC(=O)c1ccc(NS(=O)(=O)c2ccc3c(c2)OCCO3)cc1)NC1CC1	–
CCOc1ccc2nc(SCC(=O)Nc3cc(C)on3)c(C)cc2c1	–
Cc1c(Br)cc(C(=O)NCc2ccco2)c(C)c1C	–
COc1ccc(C/C(N)=N/OC(=O)c2cccc([N+](=O)[O-])c2)cc1	–
CC(=O)Nc1nnc(-c2ccccn2)o1	–
Cc1cc(-c2csc(NC(=O)c3ccc(=O)[nH]c3)n2)c(C)n1Cc1ccco1	–
CC1=NN(c2ccc([N+](=O)[O-])cc2)C(=O)/C1=C\N(C)C	16µM
COc1ccc(-c2cc(=O)[nH][nH]2)cc1	–
CCS(=O)(=O)Nc1ccc(C2=NN(S(C)(=O)=O)C(c3cccs3)C2)cc1 (stereo not given)	–
O=C(/C=C\c1ccco1)c1ccc(NC(=O)c2ccco2)cc1	–
CCc1cccc(C)c1N=Cc1c(O)c2ccccc2oc1=O	–
COc1cccc(C(=O)O/N=C(\N)c2ccccn2)c1	8.9µM
COc1ccc(S(=O)(=O)Nc2nc3c(s2)CCCC3)cc1	–
COc1ccc2cc(/C(C)=N/NC(=O)C3CC3)ccc2c1	–
SMILES	PKM2 inh
CC(C)CC(=O)Nc1nnc(S(=O)(=O)N2c3ccccc3CC2C)s1 (stereo not given)	–
Cc1ccccc1-c1ncc(CN2CCC(CO)(CCCc3ccccc3)CC2)cn1	–
O=C(COc1ccc(Cl)cc1Cl)NC(=S)Nc1ccc(CN2CCOCC2)cc1	–
Cc1cc(C)n2nc(CNS(=O)(=O)c3ccc(F)c(C)c3)nc2n1	–
Cc1ccc(CN(C)C(=O)c2ccc3c(c2)NC(=O)CS3)o1	–
COc1ccc(S(=O)(=O)c2cnc3ccccc3n2)cc1	–
COc1ccccc1N1C(=O)C=C(Sc2nc(C)cc(C)n2)C1=O	–
Cc1ccc(NC(=O)c2cc(-c3ccc(C)o3)nc3ccccc23)cc1	–
CC(C)c1ccc2oc3nc(N)c(C(=O)O)cc3c(=O)c2c1	14µM
Cc1ccc(NC(=O)Cn2sc3nc(C)cc(C)c3c2=O)c(Cl)c1	–
